Laboratory results: the OligoGym collection

molecular target: LEKR1; assay: pooled miR-30 sensor sort-seq; sequence = guide strand; details: shRNA
Also: reference of the scale not given here.

Row | Sequence | sensor-assay potency score (higher = more potent)
1 | TTAGATTCTTCAGTGTACCGAG | 0.595
2 | TTGCTTTTCTTTCACAGTCAGC | -1.35
3 | TTTCCTTTGAATTAGATTCTTC | 0.113

molecular target: LENG8; assay: as above; details: shRNA

Row | Sequence | sensor-assay potency score (higher = more potent)
4 | TGTTGAACTTGAGACCTCCAGT | -0.589
5 | TAAATTTACAACCCAAGTCCAC | -0.679
6 | TTCTTCAGCTCTCGCTCCGGGT | -0.923
7 | TAGTCCTGCTTCTCTTTCCAGT | -0.999
8 | TACACCTCCACCGTGAACTCGG | -0.419
9 | TGTACTGAGAAGACCAATCTGT | 0.223
10 | TCCACCGTGAACTCGGTGCGGA | -1.28
11 | TTCATGGTCACCCTTCTCCAAG | -1.23
12 | TTCTCGTGTGAGGTATGCCAGC | -1.1
13 | TTGTACTGCTGGTACCACTGGT | 0.0135
14 | TTGTCCTTCATGAAGACGTTGC | -0.437
15 | TTGAGCAGCTTTTCCGTGCGGT | 0.289

molecular target: LEPRE1; assay: as above; details: shRNA

Row | Sequence | sensor-assay potency score (higher = more potent)
16 | TTGGTAATAGTCTAGGTTCTGC | -0.468
17 | TACTGTATCGCTGTCATGCAGC | -0.397
18 | TGTATCGCTGTCATGCAGCGGC | -0.603
19 | TTCTCTTGCAATCTCTTGGGAA | -0.439
20 | TTGAGTCTCAAGATCCTTGAAG | -0.379
21 | TTGTTGATCTTGAAGTAGGCGA | -0.0372
22 | TTCTCCAACTTGTTGATCTTGA | 0.193
23 | TACACAGACACTTAAGTACTGT | -0.0661
24 | TCCAGCTCCATCTCTTCGCTGA | -0.664
25 | TGCAGCAACAGCTTTCTCCAAC | -1.07
26 | TTTCTCTTGCAATCTCTTGGGA | -0.177
27 | TAGAGTCGCACTCCCAGTCGAA | -0.94

molecular target: LGALS1; assay: as above; details: shRNA

Row | Sequence | sensor-assay potency score (higher = more potent)
28 | TTGAGATTCAGGTTGCTGGCGA | 0.199
29 | TTCAGCACGAAGCTCTTAGCGT | -0.712
30 | TTTGATCTTGAAGTCACCGTCA | 0.476
31 | TTGCTGTTGCACACGATGGTGT | -0.61
32 | TGATCTTGAAGTCACCGTCAGC | -1.02
33 | ATTTGATCTTGAAGTCACCGTC | 0.155
34 | TTGACGGTCAGGTTGGCCTGGT | -0.281
35 | TTCGTATCCATCTGGCAGCTTG | -0.744
36 | TTGATCTTGAAGTCACCGTCAG | 0.0268
37 | TTGCACACGATGGTGTTGGCGT | -0.422

molecular target: LGALS7B; assay: as above; details: shRNA

Row | Sequence | sensor-assay potency score (higher = more potent)
38 | ATTGGGAGGAACCAAGCCGCGA | -1.73
39 | TGAAATGCAGGGCGGCATCGGA | -1.07
40 | TTGAAGACCACCTCCGACGTGT | 0.725
